Most compounds without a hit are left out; they make up all but 21% or so of the library.
HCMV inh: inhibitors of human cytomegalovirus. HFF cells, HCMV-luciferase reporter, 72 h; stronger effect = lower value. activity change, negative = inhibition, % at 57.5 µM. 410,000 tested, 4.5% active. AID 1259415; in the data active means activity change below about -60%; inconclusive means no clear call, values can overlap the other calls; inactive means above about -39%; further: on the % scale 0 is the no-effect control and ±100 the full control effect
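After 16 h attachment at 37C, HFF cells received test compound and HCMV-luciferase (1 PFU/cell); reporter luminescence read 72 h later, data normalized against buffer-only and known inhibitor Salinomycin.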
Shiga toxin inh: inhibitors of Shiga toxin in Vero cells; Vero cells, Shiga toxin protein synthesis inhibition reporter; inhibition, % at 38.7 µM; 290,000 tested, 9.2% active; AID 2315; in the data active means inhibition mostly above about 28%, no sharp cut-off; inactive means mostly below about 43%; further: 0% is about no effect
Pf growth 96h: P. falciparum growth inhibition at 96 hour, primary screen for plastid delayed-death inhibitors | Potency, µM (highest dose often 28.7 µM), without a hit: top-dose activity change, negative = inhibition, most hits filed as inhibitors | 320,000 tested, 6.9% active | P. falciparum luciferase reporter growth, 96 h; further: potency means the concentration at half of the fitted maximal effect; on the % scale 0 is the no-effect control and ±100 the full control effect
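Erythrocytes infected with luciferase-expressing P. falciparum were dispensed at 2% hematocrit and 0.05% parasitemia (final), then incubated with compounds 96 hours at 37 C in 5% CO2. Luminescence after detection reagent addition reported growth.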
Pf growth 48h: P. falciparum growth inhibition at 48 hours (one generation); P. falciparum luciferase growth in erythrocytes, 48 h; Potency, µM (titrated, usually from 28.7 µM), inactives show top-dose activity change, negative = inhibition, actives largely listed as inhibitors; 310,000 tested, 5.9% active; AID 504832; further: potency means the concentration at half of the fitted maximal effect; on the % scale 0 is the no-effect control and ±100 the full control effect
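Cell-based growth assay: transgenic P. falciparum expressing firefly luciferase, cultured in red cells within RPMI 1640 containing 0.5% w/v Albumax, 24 mM bicarbonate and gentamycin. A drop in luciferase activity indicates inhibition.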
HCV inh: blocks hepatitis C virus; Huh7.5.1 HCVcc-Cre infection, luciferase reporter, 44 h; Potency, µM (highest dose often 41.8 µM), without a hit: at the top dose activity change, negative = inhibition, actives largely listed as inhibitors; 340,000 tested, 3.4% active; AID 651820; further: potency means the concentration at half of the fitted maximal effect; on the % scale 0 is the no-effect control and ±100 the full control effect
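Seed cells (1,000/well) for 4 h; treat with compound and infect with HCVcc-Cre, moi about 0.5. Incubate 44 h, then detect luciferase activity.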
Cycloheximide cs: affects cycloheximide protein synthesis inhibition readout, counter-screen | cell reporter, cycloheximide protein synthesis inhibition counterscreen | max response, % | 300,000 tested, 12% active | AID 2314; in the data active means max response mostly above about 13%, no sharp cut-off; inactive means mostly below about 14%; further: read at 38.3 µM for the half of the compounds with a filed dose; 0% is about no effect
* = called active by the depositor; ? = inconclusive; nt = not tested or not shown; [ ] = remark or other dose. Unless noted, the call rests on the fitted dose curve; in most records, active means well fitted inhibition curve with a large enough effect; inconclusive means small, poorly fitted or top-dose-only effect, or another doubt; inactive means no such curve, though single readings can be large or run the other way.

SMILES | HCMV inh | Shiga toxin inh | Pf growth 96h | Pf growth 48h | HCV inh | Cycloheximide cs
CCOC(=O)c1csc(NC(=O)C(C)(C)C)n1 | 7.1 | 34.6 | 50.3% | nt | -5.5% | -0.5
FC(F)(F)c1nc2nc(Cl)c(Cl)nc2[nH]1 | -26.9 | nt | nt | nt | nt | nt
COc1ccc(N2CCN(c3ncccc3C#N)CC2)cc1 | -37.0 | -1.1 | 80.1% | 19.9% | 6.0% | 10.9*
Cc1ccc(NC(=O)CN2CCCCCC2)cc1[N+](=O)[O-] | -25.4 | 102.8* | 106.3% | 0.0% | -0.5% | 41.8*
Cc1ccc(C(CC(=O)Nc2ccc(C)cc2C)N2Cc3ccccc3C2=O)cc1 (centres undefined) | 1.5 | nt | nt | nt | nt | nt
O=C(Nc1ccc(-c2nc3cc(NC(=O)c4ccc(Cl)cc4)ccc3o2)cc1)c1ccc(Cl)cc1 | 16.3 | nt | nt | nt | nt | nt
COc1cc(OC)cc(C(=O)NNC(=O)c2ccc3ccccc3n2)c1 | -75.2* | nt | ? | ? | ? | nt
Oc1ccc(C[C@@H]2CNCCN2CCc2cccc3ccccc23)cc1 | 13.5 | nt | ? | 13.1µM* | ? | nt
CCOc1ccc(NC(=O)c2ccc(CN3CCc4ccccc4C3)cc2)cc1 | ? | 1.9 | 5.22µM* | -9.6% | 2µM* | 1.4
CCN(CC)CCCN1C(=O)C(=O)/C(=C(/O)c2ccc3c(c2)CC(C)O3)C1c1ccncc1 (centres undefined) | nt | 13.4 | ? | 12.0% | nt | -2.6
Cc1ccc(/C=N/NC(=O)c2csc3c2CCCC3)cc1 | 1.5 | 100.6* | 68.6% | 40.7% | -25.1% | 27.3*
Cc1ccc2nc(C)cc(C(=O)N/N=C/c3ccncc3)c2c1 | nt | -9.8 | -19.2% | 4.1% | 14.2% | -2.6
NC(=O)C(Cc1ccccc1)NS(=O)(=O)c1ccc(N2CCCC2=O)cc1 (centres undefined) | -27.6 | -1.9 | 9.28µM* | -3.8% | -3.7% | -3.7
Cc1cc(C)n2nc(C(=O)OCC(=O)Nc3ccc(F)cc3F)nc2n1 | -31.7 | nt | 71.8% | -5.5% | 15.4% | nt
COc1ccc(/C=C/C(=O)Nc2nc(C)c(C(=O)N(C)C)s2)cc1OC | -12.3 | -12.1 | 125.6% | 10.4% | -20.4% | 1.4
COc1ccccc1CC(=O)OC(C)C(=O)Nc1ccc(S(=O)(=O)N2CCCCC2)cc1 (centres undefined) | -34.0 | nt | ? | ? | ? | nt
Cc1ccc(-c2noc(C3CCCN(C(=O)c4c(F)cccc4F)C3)n2)cc1 (centres undefined) | ? | 69.2 | nt | -5.8% | nt | 29.5
O=C(N/N=C/c1cccs1)c1cccc2cc[nH]c12 | 69.8 | 15.3 | 0.0% | ? | 5.8% | -2.0
Cc1ccc(C(=O)NNC(=O)CCC(=O)Nc2cc(C)on2)cc1 | -21.1 | -15.5 | 278.9% | 34.2% | 28.7% | -2.9
COc1ccc(CC(=O)Nc2cc(Cl)ccc2O)cc1 | -31.4 | 7.7 | ? | ? | 2.7% | 10.9*
Cc1ccc(-c2nnc(SCc3ccccc3)o2)cc1 | 5.6 | nt | nt | nt | nt | nt
NC(=O)C1(N2CCCCC2)CCN(S(=O)(=O)c2cc(Cl)sc2Cl)CC1 | 14.1 | 25.3 | 36.8% | 51.5% | 2.5% | 9.1
COc1ccc2nc(N3CCCC3)c(C#N)cc2c1 | 60.5 | 22.0 | 8.28µM* | nt | ? | 16.3
O=C(Nc1ccc2nc3n(c(=O)c2c1)CCCC3)c1ccccc1[N+](=O)[O-] | -23.4 | -10.6 | ? | 39.9% | ? | -1.2
C/C(=C\C(=O)c1ccc(Br)cc1)NCc1ccccc1 | -22.0 | 62.2 | -4.9% | nt | 10.7% | 18.7*
SMILES | HCMV inh | Shiga toxin inh | Pf growth 96h | Pf growth 48h | HCV inh | Cycloheximide cs
Cc1cccc2cc(CN(Cc3ccccc3)C(=S)NCCCN(C)C)c(=O)[nH]c12 | ? | -5.9 | 13.7% | ? | ? | -2.6
COCCn1c(SCC(=O)Nc2cccc(C(=O)OC)c2)nc2ccccc2c1=O | -15.9 | 7.8 | 49.4% | 13.1µM* | -25.2% | -1.3
CN(C)c1ccc(NC(=O)c2cn(-c3ccccc3)nc2-c2cccs2)cc1 | -1.8 | 3.3 | -18.7% | nt | ? | 24.3
COc1ccccc1CNC(=O)C1CCN(S(=O)(=O)c2ccc(N3CCCC3=O)cc2)CC1 | 0.0 | -4.8 | 14.7µM* | 11.7µM* | 16.5% | 8.7
CCCCN1CC(COCc2ccccc2)Oc2cccc(Oc3ccccc3)c2S1(=O)=O (centres undefined) | 0.7 | nt | nt | nt | 2.51µM* | nt
COc1ccc(C(=O)/C(=C\c2sccc2C)c2nc3ccccc3o2)cc1 | nt | 49.4 | 3.29µM* | ? | -5.4%[0.335 µM] | 18.8*
CCN(CC)S(=O)(=O)c1ccc2oc(SCc3ccc(F)cc3)nc2c1 | ? | 6.0 | ? | ? | ? | 11.6*
Cc1nc(NC(=O)c2ccccc2)sc1-c1csc(Nc2ccc(Cl)cc2)n1 | nt | 28.3 | 10.4µM* | ? | nt | 10.0
Cc1ccccc1OCCSc1nc2ccc(NC(=O)c3cccc(F)c3)cc2s1 | -32.6 | nt | nt | nt | nt | nt
CCCS(=O)(=O)c1ncc(Cl)c(C(=O)Nc2c(C(=O)c3ccccc3)oc3ccccc23)n1 | 27.7 | nt | nt | nt | nt | nt
CCc1ccc(/C=N/NC(=O)c2c[nH]c3ccccc23)s1 | 11.9 | 90.8* | ? | 25.0% | ? | 49.1*
N/C(=N\OC(=O)C12CC3CC(CC(C3)C1)C2)c1cccnc1 | 1.1 | 17.4 | ? | ? | ? | 19.4*
CC1(C)CC(=O)c2c(oc3c(Cl)cc(NS(=O)(=O)c4ccc(Br)cc4)cc23)C1 | 0.2 | nt | nt | nt | nt | nt
CC(Oc1ccc(Cl)cc1Cl)c1nc(-c2ccccn2)no1 (centres undefined) | 10.4 | 97.2* | -0.9% | 12.8% | ? | 35.9*
CCNC(=S)Nc1sc2c(c1C#N)CCC(C)C2 (centres undefined) | 15.7 | 20.9 | 5.86µM* | ? | ? | 8.6
CCN(CC)CCOCCn1c(C)ccc1C | ? | nt | nt | nt | 11.6% | nt
COc1ccc(NC(=O)N(C)C[C@H]2Oc3ncc(Br)cc3C(=O)N([C@H](C)CO)C[C@@H]2C)cc1 | -2.6 | nt | nt | nt | nt | nt
COC(=O)C1=C(C)NC(=O)NC1c1ccc2ccccc2c1 (centres undefined) | -14.6 | -5.0 | 10.4µM* | ? | -20.2% | 1.8
CCc1ccc(-n2c(=O)c3sc4ccccc4c3n(CC(=O)N3CCCC3)c2=O)cc1 | -8.4 | nt | nt | nt | nt | nt
CN(C(=O)C1CCCO1)c1nnc(-c2ccncc2)s1 (centres undefined) | -17.7 | -4.4 | 217.2% | 20.2% | 7.5% | 10.1

High-throughput results: PubChem, National Center for Advancing Translational Sciences (NCATS)
